Records with an inconclusive call do not appear. Calls of active or inactive are those of the source. Unless noted, the call rests on the fitted dose curve; in most records, active means well fitted curve in the direction sought with a large enough effect; inconclusive means small, poorly fitted or top-dose-only effect, or another doubt; inactive means no such curve, though single readings can be large; an effect the other way counts as inactive or inconclusive.
How the values were obtained:
[1] = target: Voltage-gated inwardly rectifying potassium channel KCNH2 (Homo sapiens) (UniProt Q12809); experiment: qHTS Assay for Small Molecule Inhibitors of the Human hERG Channel Activity (AID 588834);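 further: top concentration of the series differs between compounds; on the % scale 0 is the no-effect control and ±100 the full control effect; lower thallium flux fluorescence means stronger hERG block; nearly all actives have a fitted effect of over 50% in size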
In short: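 Measured: FluxOR fluorescence after thallium stimulation in U2OS cells transduced with hERG by baculovirus. Compounds pre-incubated around 10 min; medium Opti-MEM with 2% FCS. AC50 from Hill equation.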

[2] = target: Luciferin 4-monooxygenase (Photinus pyralis) (UniProt P08659); experiment: Biochemical firefly luciferase enzyme assay for NPC (AID 624030);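 further: purified P. pyralis luciferase at 10 nM with luciferin and ATP substrate; series mostly up to about 59 µM; 0% = DMSO and -100% = full luciferase inhibition by PTC124 control; nearly all actives have a fitted effect of over 70% in size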
In short: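 Direct inhibition of firefly luciferase enzyme (10 nM final, 50 mM Tris Acetate) assessed by luminescence within 5 minutes. Percent activity scaled between DMSO and PTC124 positive control, with concentration-effect curves classified by fit quality and response.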

[3] = S16 Schwann cell viability assay (CellTiter-Glo assay) (AID 624031);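 further: native untransfected S16 rat Schwann cells; cellular ATP luminescence as a viability measure; series mostly up to about 58 µM; plate controls were DMSO-treated cells for no effect and cell-free wells for full effect; nearly all actives have a fitted effect of over 70% in size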
In short: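 Cells were seeded at 500-750 per well in phenol red-free DMEM with 10% FBS and left overnight. Compounds or DMSO were pinned in, incubation ran 24 h at 37 °C/5% CO2, then CellTiter-Glo reagent was added and luminescence measured.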

[4] = S16 Schwann cell PMP22 intronic element firefly luciferase assay (AID 624032);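 further: series mostly up to about 58 µM; plate controls were DMSO for no effect and PTC124 positive control mean for full effect; nearly all actives have a fitted effect of over 30% in size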
In short: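 Luciferase reporter of PMP22 intronic-element expression in stably transfected S16 rat Schwann cells, read by ONE-Glo luminescence after 24 h compound exposure at 37 C. Activity scaled between DMSO (0%) and positive-control PTC124; concentration-effect curves quality-classified.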

[5] = S16 Schwann cell PMP22 intronic element beta-lactamase assay (AID 624044; calls by dose curve;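 further: 0% = DMSO and -100% = potassium clavulanate positive control; nearly all actives have a fitted effect of over 15% in size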)
In short: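 Rat S16 Schwann cells with beta-Lac driven by a PMP22 intronic element, compound-treated 24 h at 37 °C. LiveBLAzer FRET B/G read: 460 nm normalized to potassium clavulanate vs DMSO; 535 nm FRET as viability; concentration-effect curves classified.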

[6] = qHTS assay for small molecule agonists of the antioxidant response element (ARE) signaling pathway (AID 651741; active means well fitted activation curve with a large enough effect in the signal ratio; the % refers to the signal ratio; further: % of control where 0% means no effect)
In short: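 Quantitative HTS in HepG2 cells stably expressing an ARE-beta-lactamase reporter; 16 h compound exposure at 37 C, followed by 2 h room-temperature incubation with LiveBLAzer B/G FRET substrate and fluorescence measurement.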

[7] = qHTS assay for small molecule activators of the p53 signaling pathway (AID 651743; active means well fitted activation curve with a large enough effect in the signal ratio, not every such curve was filed as active; the % refers to the signal ratio; further: series mostly up to about 92 µM; % of control where 0% means no effect); conditions: HCT-116 p53RE-bla, beta-lactamase FRET ratio, 16 h; hits give high values
In short: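 Read-out is fluorescence intensity from the LiveBLAzer B/G FRET substrate, added for 2 hours at room temperature after HCT-116 p53RE-bla cells had been incubated with compounds for 16 hours at 37 C.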

[8] = qHTS assay for small molecule activators of the nuclear factor-kappa B (NF-kB) signaling pathway (AID 651749; active means well fitted activation curve with a large enough effect in the signal ratio; the % refers to the signal ratio; further: series mostly up to about 77 µM; % of control where 0% means no effect); conditions: NF-kB-bla ME-180 cells, beta-lactamase FRET ratio, 16 h; hits give high values
In short: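 Readout: beta-lactamase reporter driven by an NF-kB response element, detected fluorescently as loss of FRET. Cells were the ME-180 line, treated 16 hr at 37C with pin-transferred compound.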

Sequence of Voltage-gated inwardly rectifying potassium channel KCNH2 (Homo sapiens) (Q12809 whole entry, looked up): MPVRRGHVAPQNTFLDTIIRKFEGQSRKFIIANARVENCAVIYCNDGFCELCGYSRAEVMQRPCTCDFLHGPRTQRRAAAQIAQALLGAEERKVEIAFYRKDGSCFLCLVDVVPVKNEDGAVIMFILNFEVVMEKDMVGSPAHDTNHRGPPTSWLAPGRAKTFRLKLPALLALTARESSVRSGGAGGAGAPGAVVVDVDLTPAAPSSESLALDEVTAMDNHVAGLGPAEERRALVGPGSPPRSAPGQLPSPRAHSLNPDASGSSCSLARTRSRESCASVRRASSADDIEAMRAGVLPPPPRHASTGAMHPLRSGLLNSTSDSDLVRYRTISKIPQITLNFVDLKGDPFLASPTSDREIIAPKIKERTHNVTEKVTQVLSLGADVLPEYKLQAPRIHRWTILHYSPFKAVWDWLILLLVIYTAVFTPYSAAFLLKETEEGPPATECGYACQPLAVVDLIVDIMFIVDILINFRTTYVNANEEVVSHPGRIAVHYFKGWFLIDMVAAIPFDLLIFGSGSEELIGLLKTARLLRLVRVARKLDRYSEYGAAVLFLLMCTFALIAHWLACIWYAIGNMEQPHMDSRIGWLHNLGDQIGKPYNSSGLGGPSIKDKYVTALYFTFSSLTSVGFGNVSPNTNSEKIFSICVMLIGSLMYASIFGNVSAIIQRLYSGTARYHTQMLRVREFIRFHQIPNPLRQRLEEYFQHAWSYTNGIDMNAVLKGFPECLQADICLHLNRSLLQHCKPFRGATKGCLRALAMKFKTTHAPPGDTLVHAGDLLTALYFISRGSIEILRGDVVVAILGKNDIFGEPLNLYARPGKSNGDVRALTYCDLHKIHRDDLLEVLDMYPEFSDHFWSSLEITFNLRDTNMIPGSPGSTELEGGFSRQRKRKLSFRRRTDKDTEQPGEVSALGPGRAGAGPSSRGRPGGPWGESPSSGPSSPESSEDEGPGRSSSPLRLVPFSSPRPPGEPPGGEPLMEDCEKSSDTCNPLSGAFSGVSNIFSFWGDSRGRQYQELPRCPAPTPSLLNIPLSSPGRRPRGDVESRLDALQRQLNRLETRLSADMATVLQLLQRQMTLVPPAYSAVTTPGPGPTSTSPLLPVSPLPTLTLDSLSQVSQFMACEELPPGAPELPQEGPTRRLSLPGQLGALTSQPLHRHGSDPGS
Sequence of Luciferin 4-monooxygenase (Photinus pyralis) (P08659 whole entry, looked up): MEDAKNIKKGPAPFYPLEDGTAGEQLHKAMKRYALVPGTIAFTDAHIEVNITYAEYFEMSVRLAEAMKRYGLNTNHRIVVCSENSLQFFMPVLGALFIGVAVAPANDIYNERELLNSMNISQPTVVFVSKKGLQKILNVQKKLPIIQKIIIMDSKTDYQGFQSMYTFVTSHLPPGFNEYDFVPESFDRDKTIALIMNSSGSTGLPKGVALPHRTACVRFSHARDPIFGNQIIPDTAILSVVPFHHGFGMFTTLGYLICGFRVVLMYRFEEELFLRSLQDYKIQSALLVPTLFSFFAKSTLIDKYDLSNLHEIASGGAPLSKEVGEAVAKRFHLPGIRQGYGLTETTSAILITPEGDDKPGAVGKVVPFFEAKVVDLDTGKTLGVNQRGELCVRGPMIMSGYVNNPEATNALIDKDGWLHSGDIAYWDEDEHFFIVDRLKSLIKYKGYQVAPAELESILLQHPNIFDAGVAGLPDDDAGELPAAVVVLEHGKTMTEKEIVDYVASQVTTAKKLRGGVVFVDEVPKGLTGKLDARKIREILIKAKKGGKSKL

CC(O)CCCCn1c(=O)c2c(ncn2C)n(C)c1=O (stereo not drawn)
inactive: Potency [1] | Potency [2] | outcome [3] | Potency [4] | outcome [5]

COC(=O)c1cccnc1
inactive: Potency [1] | outcome [3] | Potency [4]

CCN1CC(CCN2CCOCC2)C(c2ccccc2)(c2ccccc2)C1=O (stereo not drawn)
inactive: Potency [1] | Potency [2] | outcome [3] | Potency [4] | outcome [5]

CC1CCc2cc(F)cc3c(=O)c(C(=O)O)cn1c23 (stereo not drawn)
inactive: Potency [1] | outcome [3]

CC(C)c1cc2c(cc1S(=O)(=O)O)[C@@]1(C)CCC[C@@](C)(C(=O)O)[C@@H]1CC2
inactive: Potency [1] | Potency [2] | outcome [3] | Potency [4] | outcome [5]

COc1ccccc1OC(=O)Oc1ccccc1OC
inactive: Potency [1] | outcome [3]

Cc1ccsc1C(=CCCN1CCC[C@@H](C(=O)O)C1)c1sccc1C
inactive: Potency [1] | Potency [2] | outcome [3] | outcome [5]

OCc1ccc(Cl)cc1Cl
inactive: Potency [1] | Potency [2] | outcome [3] | Potency [4] | outcome [5]

CCOc1cc(NC(C)=O)ccc1C(=O)OC
inactive: Potency [1] | Potency [2] | outcome [3] | outcome [5]

O=c1[nH]c(=O)c2ccccc2o1
inactive: Potency [1] | outcome [3]

COc1ccccc1Oc1c(NS(=O)(=O)c2ccc(C(C)(C)C)cc2)nc(-c2ncccn2)nc1OCCO
inactive: Potency [1] | Potency [2] | Potency [4] | outcome [5]

COc1ccc(O)cc1
inactive: Potency [1] | Potency [2] | outcome [3] | Potency [4] | Potency [6] | activation [7] 1.27% | activation [8] 0.533%

NS(=O)(=O)c1cc2c(cc1C(F)(F)F)NCNS2(=O)=O
inactive: Potency [1] | outcome [3] | Potency [4]

COc1ccc(NS(=O)(=O)c2ccc(N)cc2)nn1
inactive: Potency [1] | Potency [2] | outcome [3] | Potency [4] | outcome [5]

CCCNC(C)(C)COC(=O)c1ccccc1
inactive: Potency [1] | Potency [2] | outcome [3] | Potency [4] | outcome [5]

O=C(O)c1ccc[n+]([O-])c1
inactive: Potency [1] | outcome [3]

CCOC(=O)c1cccnc1
inactive: Potency [1] | Potency [2] | outcome [3] | Potency [4] | outcome [5]

c1ccc2[nH]ccc2c1
inactive: Potency [1] | Potency [2] | outcome [3] | Potency [4] | outcome [5]

From PubChem BioAssay (NCATS)
